hcDAF12 agonist: activators of H. contortus DAF-12 nuclear receptor; 370,000 tested, 1.4% active; AID 652067; activation, % at 6.8 µM; HEK293 hcDAF-12 lit1-tk-luc reporter, luminescence; 0% DMSO, 100% Δ7-dafachronic acid;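 active = activation above the mean of all tested compounds plus 3 SD, cut at about 5.5% in these data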
SMARCA2 activ: SMARCA2 function activation, primary screen | MG213 cells, MMTV-luciferase reporter, dexamethasone, overnight | activation, % at 9.1 µM | 370,000 tested, 1% active; in the data active = activation above about 7.8%
hgDAF12 agonist: agonists of H. glycines DAF-12 nuclear receptor; HEK293 GAL4-hgDAF12 UAS-luciferase reporter, agonist luminescence; normalized to butyrate control; activation, % at 6.8 µM; 370,000 tested, 1.8% active;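 active = activation above a cutoff set at the mean of all screened compounds plus 3 SD, cut at about 10% in these data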
DAX1 inh-1: NR0B1 (DAX1) inhibition; P51843; HEK293 Gal4-DAX1 luciferase reporter, luminescence; inhibition, % at 6.75 µM; 340,000 tested, 0.99% active;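 active = inhibition above the mean over all tested compounds plus 3 SD, cut at about 4.2% in these data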;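 note: inhibition shows as a rise in luminescence from relieved DAX1 repression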
DAX1 inh-2: DAX1 (NR0B1) inhibition, primary screen; HEK293T StAR-luciferase reporter, SF-1/DAX-1 repression relief; inhibition, % at 6.8 µM; 370,000 tested, 1.1% active;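 active = inhibition above the mean over all tested compounds plus 3 SD, cut at about 3.6% in these data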;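 note: higher inhibition means more luminescence from relief of DAX-1 repression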
ssDAF-12 act: activates DAF-12 receptor from parasite S. stercoralis; HEK293 ssDAF-12/GRIP1 lit1-tk-luc reporter, luminescence; % of 3 µM dafachronic acid response; activation, % at 6.8 µM; 370,000 tested, 1% active;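 active = activation above the mean over all tested compounds plus 3 SD, cut at about 0.9% in these data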
DAX1 conf: NR0B1 (human) inhibition, confirmation; shares compounds with DAX1 inh-2; HEK293T StAR-promoter luciferase reporter, SF-1/DAX-1 repression; inhibition, % at 6.8 µM; 2,400 tested, 87% active; AID 652134;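 active = inhibition above the average of every tested compound plus 3 SD, cut at about 3.8% in these data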;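 note: active compounds raise luminescence by relieving repression of the StAR reporter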
Target sequence (P51843 whole entry, looked up): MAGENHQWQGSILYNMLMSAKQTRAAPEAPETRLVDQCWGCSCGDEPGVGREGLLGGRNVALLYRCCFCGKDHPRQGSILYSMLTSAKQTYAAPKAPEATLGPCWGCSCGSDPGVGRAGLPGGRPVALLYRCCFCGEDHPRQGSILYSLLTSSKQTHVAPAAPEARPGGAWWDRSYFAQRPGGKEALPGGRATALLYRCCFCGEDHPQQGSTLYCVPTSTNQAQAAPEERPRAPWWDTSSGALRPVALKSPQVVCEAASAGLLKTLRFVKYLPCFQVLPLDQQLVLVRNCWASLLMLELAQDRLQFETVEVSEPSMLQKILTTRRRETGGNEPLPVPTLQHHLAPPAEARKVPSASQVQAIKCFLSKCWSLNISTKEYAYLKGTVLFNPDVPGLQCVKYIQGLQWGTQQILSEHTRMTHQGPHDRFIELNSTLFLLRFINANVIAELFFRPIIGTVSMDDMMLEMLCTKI
SF1 AF2mut Luc: counter-screen for DAX1 inhibitors: nonselective inhibitors with SF-1 AF2 mutant; shares compounds with DAX1 inh-2; HEK293 StAR-luciferase, luminescence; inhibition, % at 6.8 µM; 2,400 tested, 78% active;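 active = inhibition above the mean of all tested compounds plus 3 SD, cut at about 3% in these data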
A number is an active result; 0 = inactive; - = no result given. Most compounds without a hit are left out; they make up all but 4.8% or so of the library.

SMILES | hcDAF12 agonist | SMARCA2 activ | hgDAF12 agonist | DAX1 inh-1 | DAX1 inh-2 | ssDAF-12 act | DAX1 conf | SF1 AF2mut Luc
CN(C)[C@H]1CCN(c2ccc3c(c2)O[C@H]2CCN(C2)S3(=O)=O)C1 | 0 | 0 | 0 | - | 0 | 0 | - | -
Cc1cc(S(=O)(=O)Nc2ccc(C(=O)NCC3(N4CCCCC4)CCCCC3)cc2)ccc1F | 0 | 0 | 0 | 0 | 7.4 | 0 | 7.6 | 6.1
O=C(COc1ccc(F)cc1)Nc1ccc2c(c1)OCCO2 | 0 | 0 | 0 | 0 | 5.0 | 0 | 4.2 | 0
O=C(/C=C/c1ccc(S(=O)(=O)N2CCOCC2)cc1)NCc1ccccc1F | 0 | 0 | 0 | 0 | 5.0 | 0 | 0 | 0
COc1ccc(C(=O)O[C@@H]2CCC[C@@]3(C(=O)N(Cc4ccccc4)c4ccccc43)[C@H]2NC(=O)CCc2ccccc2)cc1OC | 0 | 0 | 0 | - | 0 | 0 | - | -
c1ccc(-c2noc(-c3ccc4ccccc4c3)n2)cc1 | 0 | 0 | 0 | 0 | 0 | 0 | - | -
Clc1nccc(NCc2ccccc2)n1 | 0 | 0 | 0 | 0 | 0 | 0 | - | -
COc1cccc(NC(=O)c2oc3ccccc3c2NC(=O)c2ccc3c(c2)OCO3)c1 | 0 | 0 | 0 | 0 | 0 | 0 | - | -
COc1ccc(NC(=O)C(=O)NCC2CCCN2S(=O)(=O)c2ccc(C)cc2)cc1 (stereo unspecified) | 0 | 0 | 0 | 0 | 6.4 | 0 | 13 | 0
O=C(N=C1N(CC2CC2)CC2(C=C3CCCCC3n3c(=O)n(-c4ccccc4)c(=O)n32)N1C(=O)OCc1ccccc1)c1ccccc1 (stereo unspecified) | 0 | 0 | 0 | - | 0 | 0 | - | -
CCc1cc2c(nc1CC)CCCN2S(=O)(=O)c1ccc(C(F)(F)F)cc1 | 0 | 0 | 0 | - | 0 | 0 | - | -
COc1ccc(-c2cc3c(o2)CCCC3OCCN2CCOCC2)cc1 (stereo unspecified) | 0 | 0 | 0 | - | 4.7 | 0 | 5.7 | 3.0
COc1ccccc1Oc1ncnc2c1cnn2-c1ccccc1 | 0 | 0 | 12 | 0 | 4.7 | 0 | 0 | 3.6
O=C(Nc1ccc(Br)cc1)N1CCCCCC1 | 0 | 0 | 0 | 0 | 7.2 | 0 | 4.8 | 3.3
CCOC(=O)NC1CCc2cc(OC)c(OC)c(OC)c2-c2ccc(SC)c(=O)cc21 (stereo unspecified) | 0 | 0 | 0 | 0 | 5.0 | 0 | 13 | 0
CC(=O)N1CCN(S(=O)(=O)c2ccc3c(c2)oc(=O)n3C)CC1 | 0 | 0 | 0 | - | 0 | 0 | - | -
c1ccc(-n2ncc3c(NC4CCCCCC4)ncnc32)cc1 | 0 | 0 | 11 | 5.9 | 5.7 | 0 | 10 | 5.7
O=C(Nc1ccc(Cl)c(Cl)c1)N1CCCCCC1 | 0 | 0 | 0 | 0 | 5.3 | 0 | 8.8 | 4.8
O=C(NCC1CCCO1)C1CC(c2ccccc2Cl)=NO1 (stereo unspecified) | 0 | 0 | 0 | 0 | 0 | 0 | - | -
Cc1csc(NC(=O)c2ccc(S(C)(=O)=O)cc2)n1 | 0 | 0 | 0 | 0 | 0 | 0 | - | -
Nc1cc(N)nc(SCc2ccccc2)n1 | 0 | 0 | 0 | 0 | 0 | 0 | - | -
O=C(Nc1ccc(F)cc1F)c1ccc2ncsc2c1 | 0 | 0 | 0 | 0 | 4.9 | 0 | 0 | 0
N=C(N)SCc1cn2ccccc2n1 | 0 | 0 | 0 | 0 | 0 | 0 | - | -
CC1CCC(NC(=O)c2cc(Cl)nc3ccccc23)CC1 (stereo unspecified) | 0 | 0 | 0 | 0 | 4.6 | 0 | 6.0 | 4.3
Nc1ccc2nc(-c3ccccc3)cnc2c1 | 0 | 0 | 0 | 0 | 0 | 0 | - | -
COc1ccc(C(=O)Nc2nnc(SCC(=O)NCc3ccco3)s2)c(OC)c1 | 0 | 0 | 0 | 0 | 5.0 | 0 | 5.5 | 0
CCOC(=O)CSc1nc2cccnc2n1C | 0 | 0 | 0 | 0 | 0 | 0 | - | -
CC(CN1C(C)CCCC1C)OC(=O)c1cccc(F)c1 (stereo unspecified) | 0 | 0 | 0 | 0 | 0 | 0 | - | -
CCn1c(=O)n2n(c1=O)[C@H]1C[N+](Cc3ccc4c(c3)OCO4)=C(N)NC1=C(C)C2 | 0 | - | 0 | - | - | 0 | - | -
COc1cc(/C=C2\SC(=S)N(CCCCC(=O)O)C2=O)ccc1OS(=O)(=O)c1ccc(C)cc1 | 0 | 0 | 0 | 0 | 5.9 | 0 | 6.2 | 5.8

Source: PubChem BioAssay (The Scripps Research Institute Molecular Screening Center)
